# In PubChem BioAssay (NCATS):
# Records with an inconclusive call do not appear. Unmarked numbers belong to inactive results. Active and inactive are the calls of the source. The call rests on the fitted dose curve.
# Assay: Primary qHTS for inhibitors of MERS-S pseudo-typed particle cell entry (AID 1479149); further: nearly all actives have a fitted effect of over 60% in size; further: potency means the concentration at half of the fitted maximal effect
# Settings: MERS-S pseudotyped particle entry, luciferase; series mostly up to 57.1 µM; activity change, negative = inhibition: at the top concentration
# On the % scale 0 is the no-effect control and ±100 the full control effect.
SMILES,outcome,"activity change, negative = inhibition",Potency
Cc1cccc(C)c1NC(=O)C(C)N (stereo not given),inactive,–,–
CCc1cccc2c3c([nH]c12)C(CC)(CC(=O)O)OCC3 (stereo not given),inactive,–,–
CCCCOc1ccc(OCCCN2CCOCC2)cc1,–,-14.8%,–
CN(C)CC/C=C1\c2ccccc2Sc2ccc(Cl)cc21,–,–,25.1 µM (active)
COc1ccc(CN(CCN(C)C)c2ccccn2)cc1,inactive,–,–
Nc1ccc(S(=O)(=O)Nc2cnc3ccccc3n2)cc1,inactive,–,–
CCCc1cc(C(N)=S)ccn1,inactive,–,–
C[N+](C)(C)CCOC(=O)CCC(=O)OCC[N+](C)(C)C,inactive,–,–
CO[C@]1(NC(=O)CSC(F)F)C(=O)N2C(C(=O)O)=C(CSc3nnnn3CCO)CO[C@H]21,–,3.38%,–
CC(=O)OCC(=O)[C@@]1(O)CC[C@H]2[C@@H]3CCC4=CC(=O)C=C[C@]4(C)[C@H]3[C@@H](O)C[C@@]21C,inactive,–,–
CNC(=O)c1c(I)c(NC(=O)CCCCC(=O)Nc2c(I)c(C(=O)O)c(I)c(C(=O)NC)c2I)c(I)c(C(=O)O)c1I,inactive,–,–
CCOc1cc(N)c(Cl)cc1C(=O)NCC1CN(Cc2ccc(F)cc2)CCO1 (stereo not given),–,-5.12%,–
NC1=NCC2c3ccccc3Cc3ccccc3N12 (stereo not given),inactive,–,–
CNC(=O)c1cnn(-c2nc(N)c3ncn([C@@H]4O[C@H](CO)[C@@H](O)[C@H]4O)c3n2)c1,inactive,–,–
CCOc1ccc2nc(S(N)(=O)=O)sc2c1,inactive,–,–
CCN(CC)CC(=O)Nc1c(C)cccc1C,inactive,–,–
CCCCC/C=C\C/C=C\CCCCCCCC(=O)NC(C)c1ccccc1 (stereo not given),–,-10.4%,–
CC(C)(C)CC(=O)OCC(=O)[C@@]1(O)CC[C@H]2[C@@H]3CCC4=CC(=O)C=C[C@]4(C)[C@H]3[C@@H](O)C[C@@]21C,–,-14.9%,–
Cc1[nH]c(=O)c(C#N)cc1-c1ccc2nccn2c1,inactive,–,–
C#C[C@]1(O)CC[C@H]2[C@@H]3[C@H](C)CC4=C(CCC(=O)C4)[C@H]3CC[C@@]21C,inactive,–,–

# Assay: Primary qHTS for Vero E6 cytotoxicity: counterscreen for inhibitors of SARS-S pseudo-typed particle cell entry (AID 1479150)
# Settings: cell viability; series mostly up to 57.1 µM; activity change, negative = cytotoxicity: at the top concentration
SMILES,outcome,"activity change, negative = cytotoxicity"
O=C1c2cccc(O)c2C(=O)c2c(O)cccc21,inactive,–
CN1CCCN=C1/C=C/c1cccs1,inactive,–
Cc1ccc(C(=O)Oc2ccc(C(O)CNC(C)(C)C)cc2OC(=O)c2ccc(C)cc2)cc1 (stereo not given),inactive,–
CC(C)c1cc2c(cc1S(=O)(=O)O)[C@@]1(C)CCC[C@@](C)(C(=O)O)[C@@H]1CC2,–,1.98%
Oc1ccc(CCNCCCCCCNCCc2ccccc2)cc1O,–,-4.86%
Cn1c(=O)c2c(ncn2C)n(C)c1=O,inactive,–
O=C(O)c1cn(-c2ccc(F)cc2)c2cc(N3CCNCC3)c(F)cc2c1=O,–,1.39% [at 26.4 µM]
N[C@H](Cc1c[nH]c2ccccc12)C(=O)O,inactive,–
CCCSS/C(CCO)=C(\C)N(C=O)Cc1cnc(C)nc1N,–,1.82%
CCOC(=O)OC(C)OC(=O)[C@@H]1N2C(=O)[C@@H](NC(=O)[C@H](N)c3ccccc3)[C@H]2SC1(C)C (stereo not given in full),–,-14.7%
C=Cc1c(C)c2cc3[nH]c(cc4nc(cc5nc(cc1[nH]2)C(C)=C5CCC(=O)O)C(CCC(=O)O)=C4C)c(C)c3C=C,–,4.35%
CCOc1ccc(NC(C)=O)cc1,–,1.58%
CCCCCC1Nc2cc(C(F)(F)F)c(S(N)(=O)=O)cc2S(=O)(=O)N1 (stereo not given),inactive,–
O=C(O)COC(=O)Cc1ccccc1Nc1c(Cl)cccc1Cl,inactive,–
CCCCN(CCN(CCCC)C(=O)N1CCOCC1)C(=O)N1CCOCC1,inactive,–
CCNC(=O)NCCCOc1cccc(CN2CCCCC2)c1,–,4.9%
Oc1ccc(C(O)CNCCCCCCNCC(O)c2ccc(O)c(O)c2)cc1O (stereo not given),–,2.31%
CCOC(=O)n1ccn(C)c1=S,–,2.33%
CCN1CCN(c2cc(-c3ccc(F)cc3)c3c(n2)CCCCCC3)CC1,inactive [at 26.4 µM],–
Cc1cccc(C)c1NC(=O)C(C)N (stereo not given),–,-5.52%

SMILES,outcome,"activity change, negative = cytotoxicity"
CCc1cccc2c3c([nH]c12)C(CC)(CC(=O)O)OCC3 (stereo not given),–,3.12%
CCCCOc1ccc(OCCCN2CCOCC2)cc1,inactive,–
CN(C)CC/C=C1\c2ccccc2Sc2ccc(Cl)cc21,–,-4.64%
COc1ccc(CN(CCN(C)C)c2ccccn2)cc1,–,2.21%
Nc1ccc(S(=O)(=O)Nc2cnc3ccccc3n2)cc1,–,-1.99%
CCCc1cc(C(N)=S)ccn1,–,0.943%
C[N+](C)(C)CCOC(=O)CCC(=O)OCC[N+](C)(C)C,–,-5.45%
CO[C@]1(NC(=O)CSC(F)F)C(=O)N2C(C(=O)O)=C(CSc3nnnn3CCO)CO[C@H]21,inactive,–
CC(=O)OCC(=O)[C@@]1(O)CC[C@H]2[C@@H]3CCC4=CC(=O)C=C[C@]4(C)[C@H]3[C@@H](O)C[C@@]21C,inactive,–
CNC(=O)c1c(I)c(NC(=O)CCCCC(=O)Nc2c(I)c(C(=O)O)c(I)c(C(=O)NC)c2I)c(I)c(C(=O)O)c1I,–,-6.44%
CCOc1cc(N)c(Cl)cc1C(=O)NCC1CN(Cc2ccc(F)cc2)CCO1 (stereo not given),–,2.56%
NC1=NCC2c3ccccc3Cc3ccccc3N12 (stereo not given),–,4.54%
CNC(=O)c1cnn(-c2nc(N)c3ncn([C@@H]4O[C@H](CO)[C@@H](O)[C@H]4O)c3n2)c1,–,-15.5%
CCOc1ccc2nc(S(N)(=O)=O)sc2c1,–,-5.73%
CCN(CC)CC(=O)Nc1c(C)cccc1C,–,1.8%
CCCCC/C=C\C/C=C\CCCCCCCC(=O)NC(C)c1ccccc1 (stereo not given),–,-8.29%
CC(C)(C)CC(=O)OCC(=O)[C@@]1(O)CC[C@H]2[C@@H]3CCC4=CC(=O)C=C[C@]4(C)[C@H]3[C@@H](O)C[C@@]21C,inactive,–
C[C@]12CCC(=O)C=C1[C@@H]1C[C@@H]1[C@H]1[C@@H]3[C@@H]4C[C@@H]4[C@@]4(CCC(=O)O4)[C@@]3(C)CC[C@@H]12,inactive,–
Cc1[nH]c(=O)c(C#N)cc1-c1ccc2nccn2c1,inactive,–
C#C[C@]1(O)CC[C@H]2[C@@H]3[C@H](C)CC4=C(CCC(=O)C4)[C@H]3CC[C@@]21C,inactive,–
